Measured values: PubChem BioAssay (NCATS)
Records with an inconclusive call do not appear. A number with no mark means an inactive call. Active and inactive are the calls of the source. Calls come from the whole dose curve; as a rule, active = well fitted curve in the direction sought with a large enough effect; inconclusive = small, poorly fitted or top-dose-only effect, or another doubt; inactive = no such curve, though single readings can be large; an effect the other way counts as inactive or inconclusive. *1 amine or outer side, *2 acyl side, *3 side chain or, on linkers, in order; H or OH if unused. Where a SMILES comes first, the peptide text is derived from it. Bridges are numbered along the chain shown (N, C = ends). Roman numbers before positions name the chains, in order. [ ]: non-standard residue; d: D form. ξ: configuration not given here. Actinocin(9to1) = Cc1c2oc3c(C)ccc(C(=O)[*:1])c3nc-2c(C(=O)[*:2])c(N)c1=O; ξNMeV = CNC(C(=O)O)C(C)C; 2Abz = Nc1ccccc1C(=O)O; ξV = CC(C)C(N)C(=O)O; Sar = CNCC(=O)O

Assay: Identifying Small Molecule Inhibitors of Pancreatic Cancer Stem Cells (A2780, Spheroid) (AID 1259357);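 note: spheroids pre-formed over 14 days in stem cell medium on hydrogel; compound exposure lasted 48 h before the ATP luminescence read; 100% = DMSO treated cells and 0% = wells without cells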
Conditions: Potency: A2780 spheroid viability; series mostly up to 46.1 µM; viability (percent of control): at the top concentration
How it was run: (§1)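 Spheroids grown 14 days in stem cell media on hydrogel-coated nonadherent plates; 2D lines seeded directly. Compounds added after 4 h attachment, 48 h at 37C, 5% CO2; CellTiter-Glo luminescence normalized to DMSO (no inhibition) and no-cell wells (full inhibition).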

Compound	viability (percent of control)
COC(=O)C1=C(C)NC(C)=C(C(=O)OCCCN2CCC(c3ccccc3)(c3ccccc3)CC2)[C@H]1c1cccc([N+](=O)[O-])c1	107%
CCCCCCCCCCCCCCCCCCOP(=O)([O-])OC1CC[N+](C)(C)CC1	100% [at 29.8 µM]
C[C@@H]1CCN(C(=O)CC#N)C[C@@H]1N(C)c1ncnc2[nH]ccc12	97.3%

Assay: Identifying Small Molecule Inhibitors of Pancreatic Cancer Stem Cells (Panc1, Spheroid) (AID 1259359);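 note: compound exposure lasted 48 h before reading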; note: potency is the fitted concentration of half-maximal effect
Conditions: Panc1 spheroid cancer stem cell viability; series mostly up to 46.1 µM; viability, % of control: at the top concentration
How it was run: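 Spheroids grown 14 days in stem cell media on nonadherent hydrogel before screening; cells attached 4 h, then compound exposure 48 h at 37C, 5% CO2. CellTiter-Glo luminescence normalized to DMSO (no inhibition) and no-cell wells (full inhibition).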

Compound	viability, % of control [%]	Potency
O=C(O)CC/C=C\CC[C@H]1[C@@H](N2CCCCC2)[C@@H](O)C[C@@H]1OCc1ccc(-c2ccccc2)cc1	97.5	
CN(NC(=O)CC(=O)NN(C)C(=S)c1ccccc1)C(=S)c1ccccc1		3.3 nM (active)
Cc1c2oc3c(C)ccc(C(=O)N[C@@H]4C(=O)NC(C(C)C)C(=O)N5CCC[C@H]5C(=O)N(C)CC(=O)N(C)C(C(C)C)C(=O)O[C@@H]4C)c3nc-2c(C(=O)N[C@@H]2C(=O)NC(C(C)C)C(=O)N3CCC[C@H]3C(=O)N(C)CC(=O)N(C)C(C(C)C)C(=O)O[C@@H]2C)c(N)c1=O (some centres undefined) (I: T[ξV]P[Sar][ξNMeV] / II: T[ξV]P[Sar][ξNMeV]; ester I:1-I:C, II:1-II:C; linker I:N-II:N via Actinocin(9to1))		4.7 nM (active)

Assay: Identifying Small Molecule Inhibitors of Pancreatic Cancer Stem Cells (A278, Adherent) (AID 1259361);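 note: viability read after 48 h compound exposure; nearly all actives have a fitted effect of over 35% in size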;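 for viability (% of control): 100% = DMSO-treated cells and 0% = cell-free media-only wells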
Conditions: series mostly up to 46.1 µM; viability (% of control): at the top concentration
How it was run: as §1

Compound	viability (% of control)	IC50 (viability decrease)
O=C(O)CC/C=C\CC[C@H]1[C@@H](N2CCCCC2)[C@@H](O)C[C@@H]1OCc1ccc(-c2ccccc2)cc1	101	
CC(NC(=O)Cc1cc(F)cc(F)c1)C(=O)NC(C(=O)OC(C)(C)C)c1ccccc1 (centres undefined)	91.3	
COC(=O)C1=C(C)NC(C)=C(C(=O)OCCCN2CCC(c3ccccc3)(c3ccccc3)CC2)[C@H]1c1cccc([N+](=O)[O-])c1		26400 nM (active)
CCCCCCCCCCCCCCCCCCOP(=O)([O-])OC1CC[N+](C)(C)CC1		8120 nM (active)
CCOc1cc2ncc(C#N)c(Nc3ccc(OCc4ccccn4)c(Cl)c3)c2cc1NC(=O)/C=C/CN(C)C		1180 nM (active)
CCC1(O)CC2CN(CCc3c([nH]c4ccccc34)[C@@](C(=O)OC)(c3cc4c(cc3OC)N(C=O)[C@H]3[C@](O)(C(=O)OC)[C@H](OC(C)=O)[C@]5(CC)C=CCN6CC[C@]43[C@@H]65)C2)C1 (some centres undefined)		418 nM (active)
C[C@@H]1CCN(C(=O)CC#N)C[C@@H]1N(C)c1ncnc2[nH]ccc12	82.4	

Assay: Identifying Small Molecule Inhibitors of Pancreatic Cancer Stem Cells (Panc1, Adherent) (AID 1259362); note: potency is the fitted concentration of half-maximal effect;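 for viability, % of control: compound exposure lasted 48 h before the viability read; plate controls were DMSO-treated cells for no effect and cell-free media wells for full effect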
Conditions: Potency: viability; series mostly up to 46.1 µM; viability, % of control: at the top concentration
How it was run: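 Endpoint: ATP-based luminescence, 48 h drug exposure. Bortezomib at 9.2 uM final as full-kill control; DMSO vehicle as negative control; activity normalized between vehicle and cell-free wells.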

Compound	viability, % of control [%]	Potency
CC(NC(=O)Cc1cc(F)cc(F)c1)C(=O)NC(C(=O)OC(C)(C)C)c1ccccc1 (centres undefined)	135	
CN(NC(=O)CC(=O)NN(C)C(=S)c1ccccc1)C(=S)c1ccccc1	112	
O=c1cc(C2=CC=CC3Sc4ccccc4SC23)oc(N2CCOCC2)c1 (centres undefined)	106	
CCOc1cc2ncc(C#N)c(Nc3ccc(OCc4ccccn4)c(Cl)c3)c2cc1NC(=O)/C=C/CN(C)C		2640 nM (active)
Cc1c2oc3c(C)ccc(C(=O)N[C@@H]4C(=O)NC(C(C)C)C(=O)N5CCC[C@H]5C(=O)N(C)CC(=O)N(C)C(C(C)C)C(=O)O[C@@H]4C)c3nc-2c(C(=O)N[C@@H]2C(=O)NC(C(C)C)C(=O)N3CCC[C@H]3C(=O)N(C)CC(=O)N(C)C(C(C)C)C(=O)O[C@@H]2C)c(N)c1=O (some centres undefined) (I: T[ξV]P[Sar][ξNMeV] / II: T[ξV]P[Sar][ξNMeV]; ester I:1-I:C, II:1-II:C; linker I:N-II:N via Actinocin(9to1))		13.2 nM (active)
CCC1(O)CC2CN(CCc3c([nH]c4ccccc34)[C@@](C(=O)OC)(c3cc4c(cc3OC)N(C=O)[C@H]3[C@](O)(C(=O)OC)[C@H](OC(C)=O)[C@]5(CC)C=CCN6CC[C@]43[C@@H]65)C2)C1 (some centres undefined)		2.6 nM (active)

Assay: P-glycoprotein substrates identified in KB-3-1 adenocarcinoma cell line, qHTS therapeutic library screen (AID 1346986); note: nearly all actives have a fitted effect of over 60% in size
Conditions: KB-3-1 parental cells viability, CellTiter-Glo, 72 h; series mostly up to 44.5 µM; activity change, negative = cytotoxicity: at the top concentration; outcome: at the top concentration
How it was run: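 In 1536-well format, 500 cells/well received pinned compound titrations and were incubated 72 h, 5% CO2. Viability was read by CellTiter-Glo; cytotoxic if AC50 < 10 uM and efficacy >50%.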

Compound	outcome
OCCc1ccc(O[C@@H]2O[C@H](CO)[C@@H](O)[C@H](O)[C@H]2O)c(O)c1	inactive
C[C@@H]1O[C@@H](O[C@@H]2[C@@H](O)[C@H](O[C@@H]3[C@@H](O)[C@@H](O)[C@H](O[C@H]4[C@H](OC(=O)[C@]56CCC(C)(C)C[C@H]5C5=CCC7[C@@]8(C)C[C@H](O)[C@H](O[C@@H]9O[C@@H](C)[C@H](O)[C@@H](O)[C@H]9O)[C@@](C)(CO)C8CC[C@@]7(C)[C@]5(C)C[C@H]6O)O[C@H](C)[C@H](O)[C@@H]4O)O[C@H]3C)OC[C@H]2O)[C@H](O)[C@H](O)[C@H]1O (some centres undefined)	inactive [at 9.29 µM]
C=C1CC2(C(=O)O)CC1CCC2C1(C)CCCC2(C)C(=O)OC(O)C21 (centres undefined)	inactive
COC1=CC(=O)O[C@@H](/C=C/c2ccccc2)[C@@H]1O	inactive
CC(C)C1=CCC(C)(O)C(OC2OC(CO)C(O)C(O)C2O)C1 (centres undefined)	inactive
COc1ccc(C)c2sc(NC(=O)c3ccncc3)nc12	inactive
COc1ccccc1[C@@H]1C2=C(CC(C)(C)CC2=O)Nc2n[nH]c(C(F)(F)F)c21	inactive
CNC(=O)[C@H]1O[C@@H](n2cnc3c(NCc4ccc(N)c(I)c4)ncnc32)[C@H](O)[C@@H]1O	inactive [at 9.29 µM]
OCC1=CC[C@@H]2C=CO[C@@H](O[C@@H]3O[C@H](CO)[C@@H](O)[C@H](O)[C@H]3O)[C@H]12	inactive
C=C1C(=O)O[C@H]2[C@H]1[C@@H](OC(=O)C(C)CO)C[C@@]1(C)[C@H](O)CCC(=O)[C@H]21 (some centres undefined)	inactive
COC1CC(=O)CCC(C)OC(=O)CC1O (centres undefined)	inactive
CC1CC(O)C2(C)C(C(=O)O)=CCCC2C1(C)CCc1ccoc1 (centres undefined)	inactive
CC1=CC(=O)CC(C)(C)C1CCC(C)OC1OC(COC(=O)c2cc(O)c(O)c(O)c2)C(O)C(O)C1O (centres undefined)	inactive [at 17.4 µM]
CC1(C)CC2C(C1)C1(C)CCC13OC3(CO)C2O (centres undefined)	inactive
CC1(C)CCCC2(C)C(CO)C3CCC2C31 (centres undefined)	inactive
CC(C)C1=CC2=CCC3[C@](C)(CCC[C@@]3(C)C(=O)O)C2CC1O (some centres undefined)	inactive
CO[C@@]12CC3[C@@H]([C@@H](O)[C@@H](OC(C)=O)C4[C@](C)(COC(C)=O)CCC[C@]34C)[C@@H](C)C1=CC(=O)O2 (some centres undefined)	inactive [at 17.4 µM]
CC1=C2CC3OC3(C)CCC3OC3(C)CC2OC1=O (centres undefined)	inactive
CC1(C)CC[C@]2(C(=O)O[C@@H]3O[C@H](CO)[C@@H](O)[C@H](O)[C@H]3O)CC[C@]3(C)C(=CCC4[C@@]5(C)C[C@@H](O)[C@H](O)[C@@](C)(CO)C5CC[C@]43C)C2C1 (some centres undefined)	inactive [at 17.4 µM]
Cc1ccc(Sc2cncc3sc(C(N)=O)cc23)cc1	inactive
CC(=O)O[C@@H]1[C@H]2[C@@H](OC(=O)c3ccccc3)[C@@H](C)C[C@]2(O)[C@H](OC(C)=O)[C@@]2(C)[C@@H]3CC(C)(C)C(=O)[C@]3(OC(C)=O)C[C@@]12C	inactive [at 17.4 µM]
C=Cc1cc(O)cc2nc(-c3ccc(O)c(F)c3)oc12	inactive
CCC(C)C1NC(=O)C2CCCN2C(=O)C(C(C)C)NC(=O)c2ccccc2NC(=O)C(Cc2ccc(O)cc2)NC(=O)C(C)NC(=O)C(C(C)O)NC1=O (centres undefined) (cyclo([2Abz]VPITAY); configuration not given here)	inactive [at 17.4 µM]
CC1=C2C3OC(=O)C(C)C3(O)CCC2(C)CCC1=O (centres undefined)	inactive
O=c1ccn(C2OC(CO)C(O)C2O)c(=O)[nH]1 (centres undefined)	inactive
COc1ccc(C(O[C@@H]2O[C@H](CO)[C@@H](O)[C@H](O)[C@H]2O)C(CO)Oc2ccc(/C=C/CO)cc2OC)cc1O (some centres undefined)	inactive [at 17.4 µM]
CC(NC(=O)CC(=O)O)c1nc2ccccc2c(=O)[nH]1 (centres undefined)	inactive
O=C(CCO[C@@H]1O[C@H](CO)[C@@H](O)[C@H](O)[C@H]1O)c1ccc(O)cc1	inactive
C=CC(C)(O)CC/C=C(\C)C(=O)OC1CC2(C(=O)O)CCC3(C)C(=CCC4C5(C)CCC(OC6OC(COC7OCC(O)C(O)C7O)C(O)C(OC7OCC(O)C(O)C7O)C6OC6OC(CO)C(O)C(O)C6OC6OCC(O)C(O)C6O)C(C)(C)C5CCC43C)C2CC1(C)C (centres undefined)	inactive [at 9.29 µM]
C/C=C(\C)C(=O)O[C@H]1[C@H](O)[C@]2(COC(C)=O)[C@H](O)C[C@]3(C)C(=CCC4[C@@]5(C)CC[C@H](O[C@@H]6O[C@H](C(=O)O)[C@@H](O[C@@H]7O[C@H](CO)[C@@H](O)[C@H](O)[C@H]7O)[C@H](O)[C@H]6O[C@@H]6O[C@H](CO)[C@@H](O)[C@H](O)[C@H]6O)[C@](C)(CO)C5CC[C@]43C)[C@@H]2CC1(C)C (some centres undefined)	inactive [at 9.29 µM]
